# According to PubChem BioAssay AID1159580 (chemical genetic matrix, 2015):
# The whole screen tested about 5,500 compounds, of which about 2,000 (36%) were called active. Another 18% or so got no clear call; they are omitted. The list shows a part of the results. Values without a mark were called inactive. Rule as the data show it: active = normalized growth mostly below about 0.91 (no sharp cut-off); inconclusive = no clear call, values can overlap the other calls; inactive = mostly above about 0.92.
# Experiment: chemical genetic growth profiling, strain panel (AID 1159580);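 also: tested at 20 µM; growth read once vehicle control cultures reached saturation at 30 °C; 1 = growth at the plate median or of vehicle wells; lower values mean less growth of the strain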
# Conditions: growth OD
# [1] = S. cerevisiae deletion strains, locus YAL013W, strain DEP1, hits give low values
# [2] = S. cerevisiae deletion strains, locus YGR229C, strain SMI1, hits give low values
# [3] = S. cerevisiae deletion strains, locus YJR075W, strain HOC1, hits give low values
# [4] = S. cerevisiae deletion strains, locus YMR263W, strain SAP30, hits give low values
# [5] = S. cerevisiae deletion strains, locus YNL322C, strain KRE1, hits give low values
# [6] = S. cerevisiae deletion strains, locus YPL055C, strain LGE1, hits give low values
# [7] = S. cerevisiae deletion strains, locus YPL241C, strain CIN2, hits give low values
# [8] = S. cerevisiae deletion strains, locus YAL040C, strain CLN3, hits give low values
# [9] = S. cerevisiae deletion strains, locus YCL061C, strain MRC1 (second series), hits give low values
# [10] = S. cerevisiae deletion strains, locus YDR363W, strain ESC2, hits give low values
# [11] = S. cerevisiae deletion strains, locus YER002W, strain NOP16, hits give low values
# [12] = S. cerevisiae deletion strains, locus YNL175C, strain NOP13, hits give low values
# [13] = S. cerevisiae deletion strains, locus YNL197C, strain WHI3, hits give low values
# [14] = S. cerevisiae deletion strains, locus YNL224C, strain SQS1, hits give low values
# [15] = S. cerevisiae deletion strains, locus YOR083W, strain WHI5 (second series), hits give low values
smiles,measurement,setting,value
CN1CC(CO)=C[C@@H]2c3cccc4[nH]cc(c34)C[C@H]21,normalized growth,[1],0.994
same,normalized growth,"S. cerevisiae deletion strains, locus YBR021W, strain FUR4, hits give low values",1.02
same,normalized growth,"S. cerevisiae deletion strains, locus YBR229C, strain ROT2, hits give low values",0.967
same,normalized growth,"S. cerevisiae deletion strains, locus YCL029C, strain bik1, hits give low values",1.01
same,normalized growth,"S. cerevisiae deletion strains, locus YDL035C, strain GPR1, hits give low values",0.99
same,normalized growth,"S. cerevisiae deletion strains, locus YDL074C, strain BRE1, hits give low values",0.957
same,normalized growth,"S. cerevisiae deletion strains, locus YDL101C, strain DUN1, hits give low values",0.97
same,normalized growth,"S. cerevisiae deletion strains, locus YDL134C, strain PPH21, hits give low values",0.998
same,normalized growth,"S. cerevisiae deletion strains, locus YDL185W, strain tfp1, hits give low values",0.982
same,normalized growth,"S. cerevisiae deletion strains, locus YDL192W, strain arf1, hits give low values",1.01
same,normalized growth,"S. cerevisiae deletion strains, locus YDR101C, strain arx1, hits give low values",1.01
same,normalized growth,"S. cerevisiae deletion strains, locus YDR150W, strain NUM1, hits give low values",0.991
same,normalized growth,"S. cerevisiae deletion strains, locus YDR162C, strain NBP2, hits give low values",0.964
same,normalized growth,"S. cerevisiae deletion strains, locus YDR318W, strain mcm21, hits give low values",1.02
same,normalized growth,"S. cerevisiae deletion strains, locus YDR388W, hits give low values",1.01
same,normalized growth,"S. cerevisiae deletion strains, locus YDR502C, strain sam2, hits give low values",0.993
same,normalized growth,"S. cerevisiae deletion strains, locus YEL061C, strain CIN8, hits give low values",0.995
same,normalized growth,"S. cerevisiae deletion strains, locus YER110C, hits give low values",1.01
same,normalized growth,"S. cerevisiae deletion strains, locus YER155C, strain BEM2, hits give low values",1.01
same,normalized growth,"S. cerevisiae deletion strains, locus YER167W, strain BCK2, hits give low values",1.01
same,normalized growth,"S. cerevisiae deletion strains, locus YGL078C, strain dbp3, hits give low values",0.997
same,normalized growth,"S. cerevisiae deletion strains, locus YGL086W, strain mad1, hits give low values",1.01
same,normalized growth,"S. cerevisiae deletion strains, locus YGL248W, strain PDE1, hits give low values",0.988
same,normalized growth,"S. cerevisiae deletion strains, locus YGR078C, strain PAC10, hits give low values",0.977
same,normalized growth,"S. cerevisiae deletion strains, locus YGR135W, strain pre9, hits give low values",0.985
same,normalized growth,[2],0.992
same,normalized growth,"S. cerevisiae deletion strains, locus YGR252W, strain gcn5, hits give low values",1.05
same,normalized growth,"S. cerevisiae deletion strains, locus YHR030C, strain SLT2, hits give low values",1.01
same,normalized growth,"S. cerevisiae deletion strains, locus YHR079C, strain IRE1 (second series), hits give low values",1.01
same,normalized growth,"S. cerevisiae deletion strains, locus YHR094C, strain hxt1, hits give low values",1.01
same,normalized growth,"S. cerevisiae deletion strains, locus YHR129C, strain ARP1, hits give low values",1.01
same,normalized growth,"S. cerevisiae deletion strains, locus YHR200W, strain rpn10, hits give low values",1.01
same,normalized growth,"S. cerevisiae deletion strains, locus YIL066C, strain RNR3, hits give low values",0.983
same,normalized growth,"S. cerevisiae deletion strains, locus YIL073C, strain SPO22, hits give low values",1.05
same,normalized growth,"S. cerevisiae deletion strains, locus YIL125W, strain kgd1, hits give low values",0.996
same,normalized growth,"S. cerevisiae deletion strains, locus YIR030C, strain dcg1, hits give low values",1
same,normalized growth,"S. cerevisiae deletion strains, locus YJL095W, strain BCK1, hits give low values",0.995
same,normalized growth,"S. cerevisiae deletion strains, locus YJL134W, strain LCB3, hits give low values",0.989
same,normalized growth,"S. cerevisiae deletion strains, locus YJL168C, strain set2, hits give low values",0.998
same,normalized growth,"S. cerevisiae deletion strains, locus YJL187C, strain SWE1 (second series), hits give low values",0.975
same,normalized growth,"S. cerevisiae deletion strains, locus YJR043C, strain POL32, hits give low values",1.03
same,normalized growth,[3],0.945
same,normalized growth,"S. cerevisiae deletion strains, locus YKL009W, strain mrt4, hits give low values",1.01
same,normalized growth,"S. cerevisiae deletion strains, locus YKL068W, hits give low values",0.999
same,normalized growth,"S. cerevisiae deletion strains, locus YKL085W, strain MDH1 (second series), hits give low values",1.02
same,normalized growth,"S. cerevisiae deletion strains, locus YKL085W, strain MDH1, hits give low values",1.02
same,normalized growth,"S. cerevisiae deletion strains, locus YKL190W, strain CNB1, hits give low values",0.994
same,normalized growth,"S. cerevisiae deletion strains, locus YKR001C, strain vps1, hits give low values",1.02
same,normalized growth,"S. cerevisiae deletion strains, locus YLR039C, strain RIC1, hits give low values",0.954
same,normalized growth,"S. cerevisiae deletion strains, locus YLR058C, strain SHM2, hits give low values",0.982
same,normalized growth,"S. cerevisiae deletion strains, locus YLR102C, strain apc9, hits give low values",1
same,normalized growth,"S. cerevisiae deletion strains, locus YLR262C, strain YPT6, hits give low values",0.957
same,normalized growth,"S. cerevisiae deletion strains, locus YLR268W, strain sec22, hits give low values",0.975
same,normalized growth,"S. cerevisiae deletion strains, locus YLR330W, strain CHS5, hits give low values",1
same,normalized growth,"S. cerevisiae deletion strains, locus YLR342W, strain FKS1 (second series), hits give low values",1.03
same,normalized growth,"S. cerevisiae deletion strains, locus YLR371W, strain rom2, hits give low values",1.01
same,normalized growth,"S. cerevisiae deletion strains, locus YLR418C, strain cdc73, hits give low values",0.966
same,normalized growth,"S. cerevisiae deletion strains, locus YML016C, strain PPZ1, hits give low values",1
same,normalized growth,"S. cerevisiae deletion strains, locus YML032C, strain rad52, hits give low values",1.01
same,normalized growth,"S. cerevisiae deletion strains, locus YML124C, strain tub3, hits give low values",1.01
same,normalized growth,"S. cerevisiae deletion strains, locus YMR078C, strain ctf18, hits give low values",1.01
same,normalized growth,"S. cerevisiae deletion strains, locus YMR223W, strain ubp8, hits give low values",1.02
same,normalized growth,[4],0.955
same,normalized growth,"S. cerevisiae deletion strains, locus YMR307W, strain GAS1, hits give low values",1.06
same,normalized growth,"S. cerevisiae deletion strains, locus YNL067W, strain RPL9B, hits give low values",0.987
same,normalized growth,"S. cerevisiae deletion strains, locus YNL128W, strain TEP1, hits give low values",0.939
same,normalized growth,"S. cerevisiae deletion strains, locus YNL153C, strain GIM3, hits give low values",0.975
same,normalized growth,"S. cerevisiae deletion strains, locus YNL233W, strain BNI4, hits give low values",0.99
same,normalized growth,"S. cerevisiae deletion strains, locus YNL250W, strain rad50, hits give low values",0.988
same,normalized growth,"S. cerevisiae deletion strains, locus YNL271C, strain bni1, hits give low values",1.01
same,normalized growth,"S. cerevisiae deletion strains, locus YNL298W, strain CLA4, hits give low values",1.01
same,normalized growth,"S. cerevisiae deletion strains, locus YNL307C, strain MCK1, hits give low values",1.02
same,normalized growth,[5],0.982
same,normalized growth,"S. cerevisiae deletion strains, locus YNR052C, strain pop2, hits give low values",1.01
same,normalized growth,"S. cerevisiae deletion strains, locus YOL006C, strain TOP1, hits give low values",0.983
same,normalized growth,"S. cerevisiae deletion strains, locus YOL012C, strain htz1",1.85
same,normalized growth,"S. cerevisiae deletion strains, locus YOL147C, strain pex11, hits give low values",1.01
same,normalized growth,"S. cerevisiae deletion strains, locus YOR061W, strain CKA2, hits give low values",0.963
same,normalized growth,"S. cerevisiae deletion strains, locus YOR069W, strain VPS5, hits give low values",1
same,normalized growth,"S. cerevisiae deletion strains, locus YOR136W, strain idh2, hits give low values",1.01
same,normalized growth,"S. cerevisiae deletion strains, locus YOR144C, strain elg1, hits give low values",1.01
same,normalized growth,"S. cerevisiae deletion strains, locus YOR184W, strain ser1, hits give low values",1.02
same,normalized growth,"S. cerevisiae deletion strains, locus YOR316C, strain cot1, hits give low values",1
same,normalized growth,[6],0.938
same,normalized growth,[7],0.997
same,normalized growth,"S. cerevisiae deletion strains, locus YPR119W, strain clb2, hits give low values",1.01
same,normalized growth,"S. cerevisiae deletion strains, locus YPR141C, strain kar3, hits give low values",0.998
same,normalized growth,"S. cerevisiae deletion strains, locus YPR163C, strain tif3, hits give low values",1.01
same,normalized growth,"S. cerevisiae deletion strains, locus YPR167C, strain met16, hits give low values",0.996
same,normalized growth,"S. cerevisiae deletion strains, strain wtn01, hits give low values",0.995
same,normalized growth,"S. cerevisiae strains, strain wild type, hits give low values",0.99
c1ccc(CCCN2CCN(CCOC(c3ccccc3)c3ccccc3)CC2)cc1,normalized growth,[1],0.977
same,normalized growth,[8],0.967
same,normalized growth,[9],0.932 (active)
same,normalized growth,[10],0.941
same,normalized growth,[11],0.998
same,normalized growth,[3],0.93
same,normalized growth,[4],0.992
same,normalized growth,[12],0.996
same,normalized growth,[13],0.991
same,normalized growth,[14],1.02
same,normalized growth,[15],0.881
same,normalized growth,[6],0.95
Fc1ccc(C(OCCCc2cnc[nH]2)c2ccc(F)cc2)cc1,normalized growth,[8],1.01
same,normalized growth,[9],1
same,normalized growth,[10],0.979
same,normalized growth,[11],1.04
same,normalized growth,[2],1.02
same,normalized growth,[4],1.01
same,normalized growth,[12],1.01
same,normalized growth,[13],1.01
same,normalized growth,[14],1.02
same,normalized growth,[5],1.03
same,normalized growth,[15],1.03
same,normalized growth,[7],1.01
